Bioassay records (PubChem BioAssay)
EBV gp42 block = Epstein-Barr virus gp42 inhibitors, primary screen, biochemical, uHTS, fluorescence polarization | Glycoprotein 42 (Epstein-Barr virus (strain AG876)), Q1HVG2 | Fluorescence polarization binding assay, mP read-out | inhibition, % (tested at 21.74 µM) | hit rate 0.42% among 220,000 | AID 1085, 2008; in the data active means inhibition above about 50%
Target sequence (Q1HVG2 whole entry, looked up): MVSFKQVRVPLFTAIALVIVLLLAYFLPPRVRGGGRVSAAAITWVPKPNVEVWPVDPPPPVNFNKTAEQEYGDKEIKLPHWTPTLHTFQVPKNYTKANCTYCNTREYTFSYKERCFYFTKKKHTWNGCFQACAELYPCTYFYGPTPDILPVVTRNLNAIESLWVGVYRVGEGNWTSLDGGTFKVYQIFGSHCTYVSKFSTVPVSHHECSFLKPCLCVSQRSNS
BCLXL inh = inhibitors of human Bcl-xL, primary screen, biochemical, fluorescence polarization, HTS; Bcl-2-like protein 1 (Homo sapiens), Q07817; GST-Bcl-xL / FITC-Bim BH3 peptide fluorescence polarization; inhibition, % at 10.9 µM; hit rate 0.7% among 320,000; AID 2129, 2009;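 active means inhibition above the mean of all tested compounds plus 3 SD, cutoff set per campaign, cut at about 30% in these data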;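 further: inhibitors lower millipolarization by displacing the labeled peptide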
MEX-5 binding = MEX-5 zinc finger RNA-binding disruptors – biochemical, C. elegans, fluorescence polarization, MLPCN library, primary screen; MEX-5/FITC-TCR2 RNA binding; hits give low values; activity score (negative = inhibition of binding), % at 10 µM; hit rate 0.38% among 300,000; AID 1832, 2009;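 active means inhibition past about -25% in most replicates, and total fluorescence under double the plate's negative control median, limit read from the data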
MCL1 BIM primary = inhibitors of MCL1 binding to BIM-BH3, primary screen, biochemical, fluorescence polarization; GST-MCL1 / FITC-Bim-BH3 fluorescence polarization; inhibition, % at 10.9 µM; hit rate 0.68% among 320,000;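 active means inhibition above the mean inhibition of all tested compounds plus 3 SD, set per campaign, cut at about 40% in these data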;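 further: higher means more loss of mP so more displacement of Bim peptide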
eLon inh = inhibitors of E. coli Lon protease, primary screen, biochemical, fluorescence polarization | P0A9M0 | purified E. coli Lon protease | inhibition, % at 7.94 µM | hit rate 0.42% among 360,000; in the data active means inhibition above about 13%, passing the limit was not always enough
GLD-1 TGE inh = GLD-1/TGE RNA complex disruptors, primary screen, biochemical, fluorescence polarization | purified GLD-1 + fluorescein TGE RNA | inhibition, % at 5.96 µM | hit rate 0.44% among 320,000 | AID 2280, 2010;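 active means percent inhibition above a per-plate cutoff, the plate mean of test compounds plus 3 SD, cut at about 30% in these data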
Target sequence (Q17339 whole entry, looked up): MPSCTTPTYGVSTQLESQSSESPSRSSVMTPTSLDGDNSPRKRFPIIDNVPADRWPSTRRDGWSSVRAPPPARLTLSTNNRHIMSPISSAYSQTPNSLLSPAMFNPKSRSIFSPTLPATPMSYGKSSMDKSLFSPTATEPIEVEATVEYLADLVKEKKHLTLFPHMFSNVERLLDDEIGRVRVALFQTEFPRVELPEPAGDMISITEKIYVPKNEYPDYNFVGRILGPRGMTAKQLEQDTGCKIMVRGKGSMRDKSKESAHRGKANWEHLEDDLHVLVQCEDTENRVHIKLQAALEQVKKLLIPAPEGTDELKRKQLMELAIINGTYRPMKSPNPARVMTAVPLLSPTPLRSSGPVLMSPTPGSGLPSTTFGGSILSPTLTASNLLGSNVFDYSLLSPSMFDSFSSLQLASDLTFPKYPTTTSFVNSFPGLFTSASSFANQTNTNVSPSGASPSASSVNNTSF
Bcl-xL conf = Bcl-xL inhibitors blocking Bim BH3 binding, confirmation, counter-screen for MCL1 inhibitor project, biochemical, fluorescence polarization | shares compounds with MCL1 BIM primary | GST-Bcl-xL / FITC-Bim BH3 peptide FP binding | inhibition, % at 10.9 µM | hit rate 54% among 1,700;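 active means inhibition above a cutoff equal to the mean inhibition of all tested compounds plus 3 SD, cut at about 30% in these data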
MCL1 BIM confirm = inhibitors of MCL1 binding to BIM-BH3, confirmation, biochemical, fluorescence polarization, triplicate | shares compounds with MCL1 BIM primary | GST-MCL1 / FITC-Bim-BH3 fluorescence polarization | inhibition, % at 10.9 µM | hit rate 61% among 1,700;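 active means inhibition above the average of all tested compounds plus 3 SD, cut at about 40% in these data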
Of the large screens only hits and unclear results are named; the others gave an inactive call (follow-up assays come after a bar, where shown). Sampled rows, rich in hits. Any-hit rate of the full collection: about 1.5%.

CCCCn1c(N)c(N(CC(C)C)C(=O)CSCc2c(C)noc2C)c(=O)[nH]c1=O	none (no result: EBV gp42 block)
COc1cc(-c2nnc(SCc3cc(=O)oc4cc(O)c(O)cc34)o2)cc(OC)c1OC	MCL1 BIM primary 61.8 | Bcl-xL conf inactive | MCL1 BIM confirm 60.6
CC1=C(C(=O)N2CCOCC2)C(c2ccc(OC(F)F)cc2)NC(=S)N1c1ccccc1 (configuration not stated)	none
Fc1cccc(/C=N/Nc2ncnc3nc[nH]c23)c1	none
O=C(C[C@H]1C[C@H](C(=O)N2CCCCC2)[C@@]2(CCc3ccccc3)c3[nH]c4ccc(Cl)cc4c3CCN2C1=O)NCc1cccc(C(F)(F)F)c1	none (no result: EBV gp42 block, BCLXL inh, MEX-5 binding, MCL1 BIM primary, GLD-1 TGE inh)
O=C1CC(/C=C/c2ccc([N+](=O)[O-])cc2)=Nc2ccccc2N1	none (no result: MEX-5 binding)
O=C1/C(=C/c2cccs2)SC(=S)N1NS(=O)(=O)c1ccccc1	none
COCCn1cc(-c2csc(N)n2)c2ccccc21	BCLXL inh 54, MCL1 BIM primary 60 (no result: EBV gp42 block) | Bcl-xL conf inactive | MCL1 BIM confirm inactive
CSc1nnc(N2C(=O)C(O)=C(C(=O)c3ccco3)C2c2ccc(F)cc2)s1 (configuration not stated)	BCLXL inh 80, MCL1 BIM primary 71, GLD-1 TGE inh 83 (no result: EBV gp42 block) | Bcl-xL conf 43 | MCL1 BIM confirm 55
CC1(C)C(/C=C/C=C/C=C/C=C2\N(CCCCS(=O)(=O)O)c3ccc4ccccc4c3C2(C)C)=[N+](CCCCS(=O)(=O)[O-])c2ccc3ccccc3c21	BCLXL inh 85, MCL1 BIM primary 90 (no result: EBV gp42 block, MEX-5 binding) | Bcl-xL conf 68 | MCL1 BIM confirm 74
CNC(=O)c1cn(-c2ccccc2)c(=O)c2ccccc12	BCLXL inh 72.1, MCL1 BIM primary 40.8, GLD-1 TGE inh 72.2
CC1CCN(CCCNC(=O)c2cc3c(=O)n(C)c4ccccc4c3n2C)CC1	none
CN1CC2(Cc3c1ccc1ccccc31)C(=O)OC(C)(C)OC2=O	none (no result: MEX-5 binding)
CN=C1NC(C)(C)C2CCC(C)(CC2)S1	none (no result: EBV gp42 block, BCLXL inh, MEX-5 binding, MCL1 BIM primary, GLD-1 TGE inh)
O=C(c1nc2ccc(Cl)cn2c1CN1CCC[C@H]1CO)N1CCCCCCC1	BCLXL inh 61, MCL1 BIM primary 66 (no result: EBV gp42 block) | Bcl-xL conf 55 | MCL1 BIM confirm 69
CSc1ccccc1-c1nnc(-c2ccc(Cl)c(Cl)c2)o1	MCL1 BIM primary 43 | Bcl-xL conf inactive | MCL1 BIM confirm inactive
Cc1ccc(N(C(=O)c2csnn2)C(C(=O)NC2CCCCC2)c2ccco2)cc1 (configuration not stated)	none (no result: EBV gp42 block)
CC(C)CCn1c(N2CCCC2)nc2c1c(=O)n(C)c(=O)n2C	none (no result: EBV gp42 block)
Cc1ccc([C@@H]2C3COCC=C3C(C#N)=C(N)C2(C#N)C#N)o1 (some centres not stated)	BCLXL inh 96.5, MCL1 BIM primary 104.9, eLon inh 69.1, GLD-1 TGE inh 77.7 | Bcl-xL conf 71.2 | MCL1 BIM confirm 73.9
Cc1ccc(N(CC(=O)N2CCCC2)S(C)(=O)=O)cc1C	none (no result: EBV gp42 block)
CC(C)C[C@H](NC(=O)C1CC(=O)N(c2ccc3c(c2)OCO3)C1)C(=O)NC1CCCC1 (some centres not stated)	BCLXL inh 56.0, MCL1 BIM primary 56.2, GLD-1 TGE inh 38.2 (no result: EBV gp42 block) | Bcl-xL conf 49.1 | MCL1 BIM confirm 59.2
CC(C)CN(C(=O)COC(=O)c1cc2c(s1)CCC2)C1CCS(=O)(=O)C1 (configuration not stated)	MCL1 BIM primary 42.0 | Bcl-xL conf inactive | MCL1 BIM confirm inactive
COCCCNC(=O)/C(C#N)=C/c1ccc(OCC(=O)O)c(OC)c1	MCL1 BIM primary 57 | Bcl-xL conf inactive | MCL1 BIM confirm inactive
Cc1ccc(/C=c2/sc3nnc(-c4ccccc4Cl)n3c2=O)o1	none
CN1OC[C@@H]2CN(Cc3cc(Cl)cc(Cl)c3)[C@H](c3cccc(Br)c3)C[C@@H]21	none (no result: EBV gp42 block, BCLXL inh, MEX-5 binding, MCL1 BIM primary, GLD-1 TGE inh)
Cc1ccc(CSc2ccc(C(=O)N3CCOCC3)cc2[N+](=O)[O-])cc1	MCL1 BIM primary 49.4 | Bcl-xL conf inactive | MCL1 BIM confirm inactive
OCCCc1nc2n(n1)C(c1ccccc1)C=C(c1ccc(F)cc1)N2 (configuration not stated)	none
O=c1ccc2[n+]([O-])c3ccc(O)cc3oc-2c1	EBV gp42 block 110, MEX-5 binding -81 (no result: BCLXL inh, MCL1 BIM primary, GLD-1 TGE inh)
N#CC(C(=O)NCCc1ccccc1)c1nc2ccccc2nc1N1CCCCC1 (configuration not stated)	MEX-5 binding inconclusive
O=C(O)c1[nH]c2ccccc2c1C(c1ccccc1)c1c(C(=O)O)[nH]c2ccccc12	none (no result: EBV gp42 block)
COC(=O)c1scc(C)c1N1C(=O)c2ccccc2C1=O	none (no result: MEX-5 binding)
Brc1ccc(C2=Nc3cccc4cccc(c34)N2)o1	MCL1 BIM primary 41 | Bcl-xL conf inactive | MCL1 BIM confirm inactive
OCC[C@@H]1C[C@@H](O)[C@H](O)[C@]2(OCCc3ccccc32)O1	none (no result: EBV gp42 block)
c1ccc2c(c1)c1c(c3ccccc32)CN2CCCC2C1 (configuration not stated)	none (no result: EBV gp42 block, BCLXL inh, MEX-5 binding, MCL1 BIM primary, GLD-1 TGE inh)
O=C(Nc1ccc(N2CCCCCC2)cc1)c1ccc[nH]1	none (no result: EBV gp42 block, MEX-5 binding)
Nc1[nH]c(C(=O)c2ccccc2)c(-c2ccccc2Br)c1C(=O)NCc1ccc(-c2ccccc2)cc1	none (no result: EBV gp42 block, BCLXL inh, MEX-5 binding, MCL1 BIM primary, GLD-1 TGE inh)
CN(C)c1ccc(/C=C/c2cc[n+]([O-])cc2)cc1	BCLXL inh 100.7, MEX-5 binding inconclusive, MCL1 BIM primary 108.6, GLD-1 TGE inh 51.6 (no result: eLon inh) | Bcl-xL conf 88.6 | MCL1 BIM confirm 100.0
CCSc1nnc(N2C(=O)C(O)=C(C(=O)c3ccco3)C2c2cccc(OC)c2)s1 (configuration not stated)	BCLXL inh 60, MCL1 BIM primary 60, GLD-1 TGE inh 79 (no result: EBV gp42 block) | Bcl-xL conf 65 | MCL1 BIM confirm 76
O=C1C2C(C(=O)N1/N=C/c1cc([N+](=O)[O-])c(O)cc1O)C1C=CC2C12CC2 (configuration not stated)	MCL1 BIM primary 48 | Bcl-xL conf inactive | MCL1 BIM confirm 59
COc1ccc2c(c1OC)C(=O)N(c1ccc(OCc3ccccc3)cc1)C2=O	none (no result: EBV gp42 block)
